The source of these data is ChEMBL document CHEMBL4513216, “Probing the Open Global Health Chemical Diversity Library for Multistage-Active Starting Points for Next-Generation Antimalarials” (ACS Infect Dis, 2020).

The structures appear in SMILES notation. Among all 69,000 compounds or so, about 8,600 (12%) showed an effect of 50% or more. The sample holds strong results, similar compounds and a random draw of the others, so the mix is not that of the screen.

The assay deals with Plasmodium berghei. As to the kind of experiment: Screen against P. berghei liver stage (PbLuc), transformed with Luciferase, at 10uM. It counts as functional, HepG2. Conditions: tested at 10 uM.
`CCOC(=O)c1cc2n(n1)CCCO2`: the INHIBITION turned out to be 57.6%.

As to `COCCN(C)C(=O)c1ccccc1-n1cccn1`, the INHIBITION came to 63.8%.

Consider `CN1CCCN(C(=O)c2nc3sccn3c2-c2ncc[nH]2)CC1`, for which the INHIBITION was -16%.

`O=C(O)CCN(Cc1ccc(F)c(F)c1)C(=O)C1CC1`: the INHIBITION was 40.1%.

Regarding `COC(=O)N1CC[C@@]2(C1)[C@H](OC)CN(c1ccccc1)S2(=O)=O`, the INHIBITION was 31.3%.

Regarding `CCOc1cc(F)ccc1NC(=O)NCC(c1cnn(C)c1)N(C)C` (stereo unspecified), the INHIBITION was 44.9%.

Take `COCCN(C)C[C@@H]1CN(C(=O)c2ccc(O)c(Cl)c2)C[C@@H]1CO`: the INHIBITION is reported as 46.1%.

Take `Cc1ccccc1CCC1CCCN(Cc2nnc(-c3ccco3)o2)C1` (stereo unspecified): the INHIBITION came out at 35.6%.

Take `c1cc(N2CCC(CN3CCOCC3)CC2)c2sccc2n1`: the INHIBITION was found to be 73.8%.

Take `NC(=O)Cn1cc(NC(=O)N2CCCCCC2)cn1`: the INHIBITION came to 2.5%.

As to `O=C(C1CCOC1)N1CCN(CC2CC2)c2ccccc21` (stereo unspecified), the INHIBITION is on record as 42.8%.

On to `CC(C)CCN1C2(CCN(C(=O)CN(C)C)C2)c2ccccc2S1(=O)=O` (stereo unspecified), for which the INHIBITION is reported as 21.4%.

Regarding `CN1CCC(Cc2cnc3ccccc3c2)C1` (stereo unspecified), the INHIBITION is recorded as 45.2%.

In the case of `Cc1[nH]ncc1C(=O)NCC1CCC2(CC1)OCCO2`, the INHIBITION was 32%.

With `Cc1ccc2nnc(C(=O)NCC3CCCC3)nc2c1`, the INHIBITION is -4.01%.

With `O=C1CC(c2ccncc2)C2(CCN(Cc3ccc(F)cc3)CC2)N1` (stereo unspecified), the INHIBITION worked out at 1.71%.

In the case of `CS(=O)(=O)c1ccc(CNC(=O)N2CCC(CO)CC2)cc1`, the INHIBITION was found to be 17.4%.

With `CC(=O)N(C)Cc1ccccc1NC(=O)N(C)CCc1cccs1`, the INHIBITION turned out to be 52.3%.

`Cc1noc(C)c1CC(=O)N1CCC(c2ccn3nccc3n2)CC1`: the INHIBITION was -27.8%.

With `CN(c1ncc(S(N)(=O)=O)s1)C1CCc2ccccc21` (stereo unspecified), the INHIBITION turned out to be 36.5%.

Take `Cc1ncc(CN2CC[C@@](C)(O)[C@H](Oc3cccc(F)c3)C2)cn1`: the INHIBITION is on record as 56%.

Regarding `CN(C)c1cc(C2CCCN(C(=O)c3noc4c3CCCC4)C2)ccn1` (stereo unspecified), the INHIBITION was determined as 65.7%.

For the compound `CCOc1ccc(S(=O)(=O)N(C)Cc2cnn(CC)c2)cc1`, the INHIBITION is 55.7%.

Regarding `Cc1cccc(-n2cnnc2CCCN2CCOCC2)c1`, the INHIBITION stood at 34.4%.

For the compound `O=C(c1ccccc1)N1CCC2(CC1)CNc1c(F)cccc12`, the INHIBITION came to 60.3%.

In the case of `O=C(c1ccc(O)cn1)N1CCOC(c2ccc(Cl)c(Cl)c2)C1` (stereo unspecified), the INHIBITION was determined as -19.2%.

Turning to `Cc1cc(C(=O)NCCC2CN(C)CCO2)c2cccc(C)c2n1` (stereo unspecified), the INHIBITION was determined as 45.9%.

Consider `Cc1nn(-c2ccccc2)cc1C(=O)N1CCCC1c1cnn(C)c1` (stereo unspecified), for which the INHIBITION was 43.3%.

For `CC(C)CC(=O)N1C[C@@H]2CCN(c3ncccn3)C[C@@H]2C1`, the INHIBITION was 44.1%.

Take `Cc1cc2nc(CN(C)c3ccccc3)cc(=O)n2o1`: the INHIBITION is recorded as 12.9%.

With `CN(C)CC(C)(C)Cn1cnc(-c2ccccc2)c1-c1ncc[nH]1`, the INHIBITION is listed as 18.8%.

Regarding `CC1CCN(C(=O)c2ccn(COc3ccccc3)n2)CC1`, the INHIBITION was -15.5%.

As to `Cn1nc(C(=O)NC2CCCC2)cc1NC(=O)C1CC1`, the INHIBITION came to -22.8%.

Regarding `CC(=O)N1CCC2(CC1)CN(CC1CC1)c1ccc(F)cc12`, the INHIBITION amounted to 37.6%.

On to `CCCc1n[nH]c(C2CN(CCCS(=O)(=O)N(C)C)CCO2)n1` (stereo unspecified), for which the INHIBITION came out at -21.7%.

For the compound `CCc1n[nH]c(C2CN(C(=O)c3nc(C)ncc3Cl)CCO2)n1` (stereo unspecified), the INHIBITION is on record as 37.5%.

Take `CN(CC(=O)NCCc1ccccn1)C(=O)c1cccs1`: the INHIBITION was 11%.

Take `Cc1cc(CN(C2CC2)C(C)C(C)C)no1` (stereo unspecified): the INHIBITION was -26.1%.

Regarding `CCOc1cccc(C(=O)N(CCC#N)Cc2ccccn2)c1`, the INHIBITION was determined as 51.7%.

On to `CCN(Cc1ccco1)C(C)c1nc(C)no1` (stereo unspecified), for which the INHIBITION turned out to be -97.2%.

In the case of `CCc1c(C)nc(N)nc1N1CCCC(c2nc(CCOC)no2)C1` (stereo unspecified), the INHIBITION amounted to 68.6%.

On to `O=C(CN1CCC(c2ccnn2CCO)CC1)NCC1CCCCC1`, for which the INHIBITION is reported as -17.6%.

Take `CCOCCNC(=O)c1ccn(S(=O)(=O)c2ccc(C)cc2)c1`: the INHIBITION is listed as 13.5%.

Turning to `NC(=O)NC1CCN(Cc2ccccc2OCC(F)(F)F)CC1`, the INHIBITION is recorded as 6.7%.

On to `CS(=O)(=O)c1cc(Cl)cnc1C1CCN(C(=O)C2CCCO2)CC1` (stereo unspecified), for which the INHIBITION worked out at 12.75%.

Take `CCCNC(=O)CCNC(=O)N1CCc2c(F)ccc(F)c2C1`: the INHIBITION was determined as 71.7%.

As for `Cc1cc(-c2nn(C)c(Cl)c2CN2CC[C@@](O)(C3CCC3)[C@H](C)C2)no1`, the INHIBITION is listed as 33.9%.

For the compound `CCCN(C(=O)CN1CCn2c(nnc2C2CC2)C1)C1=CCCCC1`, the INHIBITION is on record as 18.7%.

`CCOCCCNC(=O)NC(C)c1ccc(-n2cncn2)cc1` (stereo unspecified): the INHIBITION was -31.4%.

Turning to `CC(C)c1nc(C2CCCN2C(=O)c2ccc(C#N)cn2)no1` (stereo unspecified), the INHIBITION worked out at 22.9%.

Turning to `CC(C)(CCS(C)(=O)=O)CNC(=O)NC1CCCC1(C)C` (stereo unspecified), the INHIBITION was -21.9%.
